From PubChem
Compounds with a hit are over-represented: about 19% of the library has one in this group of screens.
DT40 TDP1 no CPT: qHTS for Inhibitors of human tyrosyl-DNA phosphodiesterase 1 (TDP1): qHTS in cells in absence of CPT; DT40 Tdp1-/- hTDP1 cells, no CPT, ATP luminescence, 48 h; Potency, µM (doses to about 46.2 µM), hits mostly inhibitors; hit rate 15% among 420,000; note: nearly all actives have a fitted effect of over 55% in size
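Growth of hTDP1-complemented DT40 Tdp1-knockout cells is measured by ATP luminescence after at least 48 hr compound exposure at 37 °C, with DMSO substituting for the 20 nM CPT used in the parallel screen.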
HT1080 IDH1KD tx: HT-1080 IDH1 knockdown cell toxicity (counter line); AID 686971; Potency, µM (series often up to 46.1 µM), most hits filed as cytotoxic; hit rate 2% among 360,000; HT-1080 IDH1 knockdown viability, ATP luminescence, 48 h
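Luminescent ATP read-out (CellTiter-Glo, 10 min at room temperature) after 48 h compound exposure at 37 °C gave viability of IDH1-knockdown HT-1080 cells. Activity was normalised to DMSO and cell-free wells, then fitted as concentration-response curves.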
HT1080-NT tox: kills 2HG-producing HT-1080-NT fibrosarcoma cells; HT-1080-NT fibrosarcoma viability, CellTiter-Glo ATP luminescence, 48 h; Potency, µM (doses to about 46.1 µM), usual class: cytotoxic; hit rate 1.6% among 360,000; AID 686970;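 note: NT is the 2HG producing partner of a matched IDH1 knockdown line; nearly all actives have a fitted effect of over 55% in size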
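Viability by CellTiter-Glo luminescence after 48 h compound exposure at 37C of HT-1080-NT cells (750/well, RPMI, 5% FBS). % activity scaled between DMSO wells and medium-only wells, then curve-fitted and categorized by curve class.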
uPA surface inh: blocks generation of uPA at the cell surface. cell surface uPA generation assay, qHTS. Potency, µM (top dose mostly 38.3 µM), most hits filed as inhibitors. hit rate 0.31% among 330,000; active = well fitted inhibition curve with a large enough effect; inconclusive = small, poorly fitted or top-dose-only effect; inactive = no such curve, though single readings can be large or run the other way; tested in mouse RAW 264.7 cells; note: nearly all actives have a fitted effect of over 55% in size
TDP1 cell CPT: DT40-hTDP1 cell growth loss with CPT; chicken DT40 Tdp1-/-;hTDP1 cells + 20 nM CPT, ATP luminescence, 48 h; Potency, µM (titrated, usually from 46.2 µM), most hits filed as inhibitors; hit rate 12% among 420,000; AID 686979; note: nearly all actives have a fitted effect of over 55% in size
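Cell growth measured by CellTiter-Glo luminescence after a minimum 48 h, 37 C compound exposure with 20 nM CPT in Tdp1-knockout DT40 cells stably expressing hTDP1, seeded 400/well; qHTS titration format.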
IL-1B inflam inh: inhibitors of inflammasome signaling (IL-1 beta secretion); activity change, % at 57.5 µM; THP-1 LPS/ATP IL-1B secretion, AlphaLISA, 16 h; active compounds read low; hit rate 4.7% among 360,000; in the data active = activity change below about -50%; inconclusive = mostly about -30% to -49%
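THP-1 cells pretreated 1 hr with compounds (up to 57.5 uM final), then stimulated with LPS (250 ng/mL final) plus ATP (1.25 mM final); secreted IL-1B measured by AlphaLISA after 16 hr, decreased signal indicating inhibition.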
A number is an active result; – = inactive; ? = inconclusive; · = no result shown; [ ] = remark or other dose. Unless noted, calls come from the whole dose curve; as a rule, active = well fitted curve in the direction sought with a large enough effect; inconclusive = small, poorly fitted or top-dose-only effect, or another doubt; inactive = no such curve, though single readings can be large; an effect the other way counts as inactive or inconclusive.

SMILES | DT40 TDP1 no CPT | HT1080 IDH1KD tx | HT1080-NT tox | uPA surface inh | TDP1 cell CPT | IL-1B inflam inh
COc1ccccc1CN1CC(C(=O)NCc2cc(F)cc(C(F)(F)F)c2)CCC1=O (centres undefined) | – | – | – | – | – | –
CSc1ncccc1C(=O)OCC(=O)N(C)Cc1ccc(C)cc1 | ? | – | – | · | ? | –
CN(C)c1ccc(/C=C/c2cc(Cl)nc3ccccc23)cc1 | – | · | · | · | ? | ·
Cc1ccc(Cn2ccn(CC(=O)Nc3ccccc3C(F)(F)F)c(=O)c2=O)cc1 | – | · | · | · | – | ·
O=C(Cn1cnc2c(nnn2Cc2ccc(F)cc2)c1=O)Nc1ccc2c(c1)OCCO2 | – | – | – | – | – | –
COc1cccc(/C=N/NC(=O)CSCC(=O)Nc2ccccc2)c1O | 3.2µM | 2µM | 4µM | · | 4.5µM | –
C=CC(C)N1C(=O)S/C(=C\c2ccc(N3CCOCC3)cc2C)C1=O (centres undefined) | 13µM | – | – | – | 21µM | -77
CC(C)(C)OC(=O)NCc1ccc(CNC(=O)c2nc[nH]c2C(=O)N2CCN(C(=O)OC(C)(C)C)CC2)cc1 | 18µM | – | – | – | ? | –
COc1cccc(OCc2cc(C3Nc4ccccc4C(=O)N3c3ccccc3)ccc2OC)c1 (centres undefined) | 13µM | · | · | · | 10µM | ·
O=C(CCCl)Nc1nnc(SCC(=O)NC2CCCC2)s1 | 3.3µM | 29µM | 15µM | – | 3.3µM | -88
O=C(C[n+]1cccc(C(=O)Nc2ccccc2)c1)c1ccc(Cl)cc1 | 16.4µM | ? | – | · | ? | ?
CCCCn1c(N)c(N(Cc2ccccc2)C(=O)COc2ccccc2F)c(=O)[nH]c1=O | – | – | – | – | – | –
O=C1O[C@@H](c2ccccc2)C[C@@H](O)[C@H](O)CCCc2ccccc21 | ? | – | – | · | – | –
Cc1nc(C)c(C(=O)NNS(=O)(=O)c2ccc3ccccc3c2)s1 | 23.1µM | ? | ? | – | ? | –
CC1Cc2nc(SCC(=O)Nc3ccc4c(c3)OCCO4)n(C)c(=O)c2S1 (centres undefined) | ? | – | – | – | ? | –
C=CCn1c(SCC(=O)c2ccccc2)nnc1-c1cc2ccccc2o1 | ? | – | – | – | 23µM | –
CC(=O)Nc1ccc(Cl)c(-c2nc3ncccc3o2)c1 | – | – | – | – | – | –
CCOC(=O)CSc1nc2sc3c(c2c(=O)n1CC)CC(C)(C)OC3 | – | – | – | – | – | –
CCc1ccc(-n2nc(C)c3c(C)cc(=O)n(CC(=O)Nc4ccc(C(C)=O)cc4)c32)cc1 | 9.2µM | · | · | · | ? | ·
O=C(c1ccccc1-c1nc(-c2ccc(F)cc2)no1)N1CCCC1 | 23µM | – | – | – | ? | –
O=C(c1cnn2c(-c3ccccc3)cc(-c3ccccc3)nc12)N1CCN(Cc2ccccc2)CC1 | – | – | – | – | ? | –
Cc1cc(NC(=O)CSc2nc(C3CC3)nc3sc(C)c(C)c23)no1 | 8.2µM | –[9.24 µM] | ? | – | 8.2µM | –
O=C(Nc1ccccc1Cl)c1cc(C2CCCCN2C(=O)c2cccs2)on1 (centres undefined) | ? | – | – | · | 29µM | –
COc1ccc(C)cc1S(=O)(=O)N1CCOCC1 | ? | – | – | – | ? | –
C/C(=N\NC(=O)CSCc1ccc([N+](=O)[O-])cc1)c1ccccc1 | 16.4µM | – | – | – | ? | ?
SMILES | DT40 TDP1 no CPT | HT1080 IDH1KD tx | HT1080-NT tox | uPA surface inh | TDP1 cell CPT | IL-1B inflam inh
COc1cc(C(=O)NCCCN(C)C)ccc1OCC(=O)Nc1cccc(C(F)(F)F)c1 | ? | ? | – | – | ? | -53.2
COCCSc1nc2sc3c(c2c(=O)n1-c1ccccc1)CCN(C)C3 | – | – | – | – | ? | –
O=C(/C=C/c1ccccc1)Nc1ccc(S(=O)(=O)N2CCOCC2)cc1 | – | – | – | – | – | –
Cc1ccc(OCC(=O)Nc2ccc(Cl)c(-c3nc4ncccc4o3)c2)c(C)c1 | 14.6µM | · | · | · | ? | ·
Cc1cc(NC(=O)c2c(C)noc2C)no1 | – | – | – | – | – | –
CCCCn1c(=N)n(CC(=O)O)c2ccccc21 | – | – | – | – | – | –
CC[C@H](C)NC(=O)c1ccc(Cn2c(=S)[nH]c3c([nH]c4ccc(OC)cc43)c2=O)cc1 | – | – | – | – | ? | –
COc1ccc(OC2CCN(S(=O)(=O)c3ccccc3)CC2)cc1 | – | – | – | – | – | –
COc1ccc(OCC(=O)N(C)CC2COc3ccccc3O2)cc1 (centres undefined) | ? | – | – | – | 18.4µM | –
Cc1ccc(C(=O)Nc2ncc(Cc3ccc(SC(F)F)cc3)s2)cc1 | 1.3µM | 2.6µM | 1.8µM | ? | 1.2µM | –
COc1ccc(/C=C2\SC(=S)N(C(C)C(=O)NC3C=CS(=O)(=O)C3)C2=O)cc1 (centres undefined) | – | – | – | – | ? | -61.1
CCOc1ccccc1CNC(=O)C1CCN(S(=O)(=O)c2cccc3nonc23)CC1 | – | · | · | · | – | ·
CC(C)C(C=Cc1ccccc1)=NNS(=O)(=O)c1ccccc1 | – | – | – | · | 8.2µM | –
COc1ccc(CN=C2NN=C(c3cccc(OC)c3)CS2)cc1 | ? | – | – | – | – | –
C=CCN1C(=O)/C(=C2/Sc3ccccc3N2C)SC1=Nc1ccccc1C | ? | – | – | – | ? | –
Cc1ccc(C(=O)N2c3nc(-c4ccco4)nn3C3(CCCCC3)[C@@H]3CCCC[C@@H]32)cc1 | 15µM | · | · | · | 16µM | ·
Cc1ccc2oc(-c3cccc(NC(=O)COc4ccc(Cl)cc4C)c3C)nc2c1 | – | · | · | · | – | ·
COc1cccc(CNc2nnnn2C)c1OC | – | – | – | – | – | –
CC1CN(S(=O)(=O)c2cccc(C(=O)Nc3ccccc3N3CCCCC3)c2)CC(C)O1 (centres undefined) | 13µM | – | – | – | 16µM | –
COc1ccc(/C=N/Nc2cc(C)nc(N)n2)cc1 | – | – | – | – | – | –
CCOC(=O)CSc1nc2sc3c(c2c(=O)n1C1CCCCC1)CCN(C)C3 | 29µM | – | – | – | ? | –
CCCc1cc(N2CCN(c3cc(Cl)ccc3C)CC2)n2cnnc2n1 | 5.2µM | · | · | · | 13µM | ·
Cc1cccc(-c2noc(CCCC(=O)NCc3ccco3)n2)c1 | 16µM | · | · | · | 15µM | ·
CCCc1nc2ccc(Br)cn2c1Cc1cccc(Cl)c1 | 4.6µM | ? | ? | · | 6.5µM | –
CC(C)(C)C(=O)c1c(N)[nH]c(C(=O)c2ccccc2)c1-c1ccc(Cl)cc1Cl | ? | – | – | · | ? | –
